Data published in PubChem BioAssay (Tox21).
Records with an inconclusive call do not appear. Some compounds were tested as several samples or in several runs, with calls that do not always agree. Activity calls are given as the source filed them. The call rests on the fitted dose curve.

Columns and labels:
[1] = target: Acetylcholinesterase (Homo sapiens) (UniProt P22303); assay: Acetylcholinesterase (AChE) small molecule antagonists: colormetric cell-based qHTS assay (AID 1347395); further: nearly all actives have a fitted effect of over 30% in size; further: potency means the concentration at half of the fitted maximal effect
Sequence of Acetylcholinesterase (Homo sapiens) (P22303 whole entry, looked up): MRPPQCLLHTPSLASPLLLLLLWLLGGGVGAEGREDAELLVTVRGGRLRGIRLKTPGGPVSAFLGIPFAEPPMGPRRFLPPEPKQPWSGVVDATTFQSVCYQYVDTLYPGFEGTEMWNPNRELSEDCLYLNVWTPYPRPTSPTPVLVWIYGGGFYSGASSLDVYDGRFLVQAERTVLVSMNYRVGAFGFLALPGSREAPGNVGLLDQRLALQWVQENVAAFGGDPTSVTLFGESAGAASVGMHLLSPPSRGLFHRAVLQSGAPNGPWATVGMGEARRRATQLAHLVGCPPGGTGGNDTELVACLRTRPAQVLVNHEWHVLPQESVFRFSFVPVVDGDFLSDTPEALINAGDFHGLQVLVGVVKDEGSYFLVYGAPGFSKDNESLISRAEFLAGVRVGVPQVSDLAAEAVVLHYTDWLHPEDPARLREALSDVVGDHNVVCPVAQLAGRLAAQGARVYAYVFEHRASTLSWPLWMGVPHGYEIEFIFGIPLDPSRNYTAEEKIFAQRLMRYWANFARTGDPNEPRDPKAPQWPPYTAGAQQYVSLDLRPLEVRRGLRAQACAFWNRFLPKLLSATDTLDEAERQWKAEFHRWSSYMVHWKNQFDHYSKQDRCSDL
Method in brief: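 Colorimetric readout: DTNB quantifies thiocholine from acetylthiocholine hydrolysed by endogenous AChE of SH-SY5Y cells (2,000/well, plated overnight). Compound pretreatment 30 min, substrate incubation 90 min, both 37 C.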

[2] = target: Acetylcholinesterase (Homo sapiens) (UniProt P22303); assay: Acetylcholinesterase (AChE) small molecule antagonists: enzyme-based qHTS assay (AID 1347397); settings: Potency: AChE enzyme activity inhibition; outcome: AChE enzyme activity inhibition; further: nearly all actives have a fitted effect of over 55% in size
Method in brief: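 In this quantitative HTS, compounds from the Tox21 10K collection were preincubated 30 min at ambient temperature with recombinant human AChE dispensed at 50 mU/mL. Hydrolysis of acetylthiocholine was then followed for 10 min by DTNB colour development.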

[3] = target: Acetylcholinesterase (Homo sapiens) (UniProt P22303); assay: Acetylcholinesterase (AChE) small molecule antagonists: fluorescence cell-based qHTS assay (AID 1347398); settings: Potency: AChE activity; outcome: AChE activity; further: nearly all actives have a fitted effect of over 50% in size
Method in brief: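 Cells (SH-SY5Y) attached overnight, were dosed with compound or DMSO vehicle for 30 min at 37 C, and then incubated 40 min at room temperature with acetylthiocholine and Thiolite Green; green fluorescence indexed AChE activity.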

[4] = target: Acetylcholinesterase (Homo sapiens) (UniProt P22303); assay: Acetylcholinesterase (AChE) small molecule antagonists: enzyme-based qHTS assay with human liver microsomes (AID 1347399); settings: Potency: qHTS inhibition; outcome: qHTS inhibition; further: nearly all actives have a fitted effect of over 60% in size
Method in brief: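 Recombinant human AChE (50 mU/mL in the enzyme mix) and human liver microsomes (0.25 mg/mL final) were preincubated with compound and NADPH (0.25 mg/mL final) for 30 min at 37 C. Acetylthiocholine/DTNB was then added; thiocholine was read colorimetrically after 10 min at room temperature.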

Measured: Potency

CCCc1c(OCCCCc2nn[nH]n2)ccc(C(C)=O)c1O
inactive: all assays above

NC(CCC(=O)O)C(=O)O (stereo unspecified)
inactive: all assays above

CC(=O)OC(C)OC(=O)C(C)c1ccc(-c2ccccc2)c(F)c1 (stereo unspecified)
inactive: all assays above

Cc1ccc(Cl)cc1
inactive: all assays above

C#C[C@]1(O)CC[C@H]2[C@@H]3CCC4=CC(=O)CC[C@@H]4[C@H]3CC[C@@]21CC
inactive: all assays above

O=S(=O)(O)c1ccc2ccccc2c1
inactive: all assays above

CCCC[C@H]1CN(CC2CCOCC2)C(=O)OC12CCN(C1(C)CCN(C(=O)c3c(C)ncnc3C)CC1)CC2
inactive: all assays above

Cc1cccc2cccnc12
inactive: all assays above

CC(O)COCC(C)O (stereo unspecified)
inactive: all assays above

O=C1c2ccccc2C(=O)N1CCl
inactive: all assays above

Cc1ncc([N+](=O)[O-])n1CCO
inactive: all assays above

CNC[C@H](O)[C@@H](O)[C@H](O)[C@H](O)CO
inactive: all assays above

CC1=C(C=O)C(C)(C)CCC1
inactive: all assays above

Cc1c(C(=O)O)c(O)cc2c1C(=O)c1c(O)c([C@@H]3O[C@H](CO)[C@@H](O)[C@H](O)[C@H]3O)c(O)c(O)c1C2=O
inactive: all assays above

CC1(C)[C@H](C(=O)OCc2cccc(Oc3ccccc3)c2)[C@@H]1C=C(Cl)Cl
inactive: all assays above

O=C(CCCCCCCCc1cccnc1)N1CCC(C=C(c2ccccc2)c2ccccc2)CC1
inactive: all assays above

CCCc1ccccc1O
inactive: all assays above

O=c1[nH]cccc1O
inactive: all assays above

CO[C@@H]1[C@H](OC(=O)/C=C/C=C/C=C/C=C/C(=O)O)CC[C@]2(CO2)[C@H]1[C@@]1(C)O[C@@H]1CC=C(C)C
inactive: all assays above

CN(C)CCc1c[nH]c2ccc(C[C@H]3COC(=O)N3)cc12
inactive: all assays above

CC1=C(O)C(=O)OC1C (stereo unspecified)
inactive: all assays above

CCCCCOC(=O)Nc1nc(=O)n([C@@H]2O[C@H](C)[C@@H](O)[C@H]2O)cc1F
inactive: all assays above

O=C(O)CCCC(=O)O
6.21 µM (active) and inactive: [1]
inactive: all other assays above

Cc1ccc(C)o1
inactive: all assays above

COCC(O)CO (stereo unspecified)
inactive: all assays above

COc1ccc(C(=O)CC(=O)c2ccc(C(C)(C)C)cc2)cc1
inactive: all assays above

C=CC(=O)OCCCCCCCC
inactive: all assays above

NC(=O)c1cccnc1
inactive: all assays above

CC(=O)OC/C=C(/C)CCC=C(C)C
inactive: all assays above

COc1ccc(C)cc1[N+](=O)[O-]
inactive: all assays above

C[C@H]1C[C@H]2[C@@H]3CCC4=CC(=O)C=C[C@]4(C)[C@@]3(F)[C@@H](O)C[C@]2(C)[C@@]1(O)C(=O)CO
inactive: all assays above

CC(=O)O[C@]1(C(C)=O)CC[C@H]2[C@@H]3C=C(Cl)C4=CC(=O)[C@@H]5C[C@@H]5[C@]4(C)[C@H]3CC[C@@]21C
inactive: all assays above

CC(=O)c1ccc2ccccc2c1
inactive: all assays above

Cc1cc(C2CCCCC2)n(O)c(=O)c1
inactive: all assays above

CC(=O)Oc1ccccc1C(=O)Nc1ncc([N+](=O)[O-])s1
inactive: all assays above

CN1Cc2cc(C(=O)N3CCC(C4CCNCC4)CC3)ccc2N[C@@H](CC(=O)O)C1=O
inactive: all assays above

Cc1ccc(Nc2c(F)cccc2Cl)c(CC(=O)O)c1
inactive: all assays above

C/C(=N\O)c1ccc(OCC(=O)N2CCCCC2)cc1
inactive: all assays above

C[C@]12CC[C@H]3[C@@H](CCC4=CC(=O)CC[C@@]43C)[C@@H]1CC[C@@H]2C(=O)CO
inactive: all assays above

COC(=O)/C=C\C(=O)OC
inactive: all assays above

CCC(=O)OCCc1ccccc1
inactive: all assays above

O=C(O)Cc1ccc(-c2ccccc2)cc1
inactive: all assays above

CC1=C(/C=C/C(C)=C/C=C/C(C)=C/C(=O)O)C(C)(C)CCC1
inactive: all assays above

CN=C(NC#N)Nc1ccc(C2=NNC(=O)CC2C)cc1 (stereo unspecified)
inactive: all assays above

[Cl][In]([Cl])[Cl]
inactive: all assays above

c1ccc2c(c1)Oc1ccccc1S2
inactive: all assays above

Cc1ccc(C(C)C)cc1
inactive: all assays above

CC1COC(=O)O1 (stereo unspecified)
inactive: all assays above

Oc1c(Cl)cc(Cl)c(Cl)c1Cl
inactive: all assays above

COC(=O)c1ccccc1C
inactive: all assays above

OC1(c2ccc(Cl)c(C(F)(F)F)c2)CCN(CCCC(c2ccc(F)cc2)c2ccc(F)cc2)CC1
inactive: all assays above

CCOCOCC
inactive: all assays above

NC(=O)c1ccccc1O
inactive: all assays above

CN(C)CCCNCCC#N
inactive: all assays above

C=C(C)C(=O)O[C@H]1C[C@@H]2CC[C@@]1(C)C2(C)C
inactive: all assays above

C/C(=C\c1ccc(C(=O)O)cc1)c1ccc2c(c1)C(C)(C)CCC2(C)C
inactive: all assays above

Cc1c(N(C)C)c(=O)n(-c2ccccc2)n1C
inactive: all assays above

CCOC(=O)Cn1c(=O)sc2cccc(Cl)c21
inactive: all assays above

S=c1nccc[nH]1
inactive: all assays above

CC1CCC(C(C)C)C(O)C1 (stereo unspecified)
inactive: all assays above

CN(C)Cc1ccccc1O
inactive: all assays above

CC(C#N)(CCC(=O)O)N=NC(C)(C#N)CCC(=O)O (stereo unspecified)
inactive: all assays above

OCC(CO)(CO)CO
inactive: all assays above

CCNc1nc(NC(C)(C)C)nc(OC)n1
inactive: all assays above

C=C1[C@H]2CC[C@@H]3[C@H]2C(C)(C)CCC[C@]13C
inactive: all assays above

Nc1ccc(C(=O)Oc2ccccc2)c(O)c1
inactive: all assays above

Cc1ccc(S(=O)(=O)NC2CCCCC2)cc1
inactive: all assays above

c1cc[nH]c1
inactive: all assays above

O=C(O)CC(=O)O
inactive: all assays above

CCCCOC(=O)CCCCCCCCC(=O)OCCCC
inactive: all assays above

Cc1ccc2n[nH]nc2c1
inactive: all assays above

CCCCOC(=O)CCC(C)=O
inactive: all assays above

Clc1ccc2c(c1)C(N1CCNCC1)=Nc1ccccc1O2
inactive: all assays above

CC/C=C\CC1=C(C)CCC1=O
inactive: all assays above

O=C(O)CCC(=O)C(=O)O
inactive: all assays above

CC(C)=NNC(N)=S
inactive: all assays above

O=C(O)c1cc(-c2ccccc2)nc2ccccc12
inactive: all assays above

Cc1ccc([N+](=O)[O-])c(N)c1
inactive: all assays above

CCC(C)c1cc([N+](=O)[O-])cc([N+](=O)[O-])c1OC(=O)OC(C)C (stereo unspecified)
inactive: all assays above
